The campaign covered roughly 290,000 compounds. About 3,000 (1%) were called active. For the sample, actives were picked, then their nearest neighbours and some compounds at random. Unmarked numbers belong to inactive results. No stated cut-off is given here; in the data, active means inhibition mostly above about 36% (no sharp cut-off); inactive means mostly below about 34%.
Assay: NOD1 signaling inhibitors, primary screen, cell-based, luminescence, uHTS (AID 1578);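 further: HEK-293T reporter cells stimulated with the NOD1 agonist gamma-tri-DAP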
Conditions: NOD1-driven NF-kB luciferase reporter cells, at 4 µM, hits give high values

Row | SMILES | inhibition
1 | NC(=S)c1cn(C2OC(CO)C(O)C2O)c2ncnc(N)c12 (configuration not stated) | 104% (active)
2 | Cc1ccsc1C(=O)C1CCCN(Cc2ccc(O)cc2)C1 (configuration not stated) | -32.6%
3 | CCCCCn1c(=O)c(C(=O)NCc2ccncc2)c(O)c2ccccc21 | 21.6%
4 | CCOc1ccc(-n2c(O)c(C=Nc3ccc(NC(C)=O)cc3)c(=O)[nH]c2=O)cc1 | -7.1%
5 | CCCCCCn1c(=O)c(C(=O)Nc2nc(CC(=O)OCC)cs2)c(O)c2ccccc21 | 58.7% (active)
6 | CC/C(=N\NC(=O)c1ccccc1)c1c(O)n(Cc2ccccc2)c(=O)[nH]c1=O | 12.5%
7 | CCc1ccccc1NC(=O)N1C[C@H]2C[C@@H](C1)c1cccc(=O)n1C2 | 54.5% (active)
8 | CC1=CC2/C=C(\C)CCC(O)C(O)/C=C/C(=O)C23C(=O)NC(CC(C)C)C3C1C (configuration not stated) | 90.7% (active)
9 | COc1ccc(/C=C/C(=O)c2c(O)n(CCC3=CCCCC3)c(=O)[nH]c2=O)cc1OC | 14.2%
10 | Cc1ccsc1C(=O)C1CCCN(Cc2sc(N(C)C)nc2Cl)C1 (configuration not stated) | 60.9% (active)
11 | O=[N+]([O-])c1ccc(N2CCCNCC2)c2ncccc12 | -0.2%
12 | CC1CCCCN1Cc1c[nH]c2ccccc12 (configuration not stated) | -3.8%
13 | Cc1c(C=O)c2ccccc2n1Cc1ccccc1F | 5%
14 | CC(=O)Nc1ccc(CC(=O)N2CCN(Cc3ccccc3)CC2)cc1 | 25.2%
15 | C/C(=N\N1CCCCCC1)c1c(O)n(C2CCCCC2)c(=O)[nH]c1=O | -7.2%
16 | CC#CP(=O)(OC)C(O)(CF)c1ccccc1 (configuration not stated) | -41.2%
17 | O=C(CNC(=O)OCc1ccccc1)NCC(=O)Nc1ccc(Br)cc1C(=O)c1ccccc1 | 22%
18 | CC(C)Sc1nnc([C@@H](N)Cc2c[nH]c3ccccc23)o1 | -2.5%
19 | CCCCCCn1c(=O)c(C(=O)Nc2ccncc2)c(O)c2ccccc21 | 63.9% (active)
20 | Cc1ccc(-n2c(O)c(/C=N/N3CCCCCC3)c(=O)[nH]c2=O)cc1C | 1.1%
21 | COc1cc(/C=C(/C)[N+](=O)[O-])ccc1OCc1ccccc1Cl | 86.8% (active)
22 | Cc1c(-c2cccc(Cl)c2)nc2ccccc2c1C(=O)N1CCC2(CC1)OCCO2 | -11.2%
23 | C/C1=C\[C@@H](C)C/C=C/[C@H]2[C@@H]3O[C@]3(C)[C@@H](C)[C@H]3[C@H](Cc4c[nH]c5ccccc45)NC(=O)[C@]32C(=O)/C=C/C(=O)[C@@H]1O | -3.4%
24 | C=CCn1c(O)c(C(CC)=Nc2cccc(C(=O)O)c2)c(=O)[nH]c1=O | 5.1%

Row | SMILES | inhibition
25 | CC(C)CN1CCN(Cc2ccc(C(F)(F)F)cc2)CC1CCO (configuration not stated) | -10.4%
26 | Nc1ccccc1-[n+]1c(-c2ccccc2)cc(-c2ccccc2)cc1-c1ccccc1 | -5.4%
27 | CCNC(=O)[C@H]1O[C@@H](n2cnc3c(N)ncnc32)[C@H](O)[C@@H]1O | -5.6%
28 | COc1cc(C=C2C(=O)NC(=O)NC2=O)ccc1OCc1ccc([N+](=O)[O-])cc1 | -52%
29 | CCOC(=O)c1c(-n2c(C)cc(C=C3C(=O)NC(=O)NC3=O)c2C)sc2c1CCCC2 | 1.7%
30 | O=C(/C=C/c1ccc2c(c1)OCO2)c1c(O)n(CCC2=CCCCC2)c(=O)[nH]c1=O | 34.4%
31 | CCCCCn1c(=O)c(C(=O)Nc2cccc(C)c2)c(O)c2ccccc21 | -15.2%
32 | COCCCN=Cc1c(O)[nH]c(=S)[nH]c1=O | -7.3%
33 | Cc1ccsc1C(=O)C1CCCN(Cc2cc3ccccc3o2)C1 (configuration not stated) | 75.6% (active)
34 | O=c1cccc2n1CC1CC2CN(Cc2c(F)cccc2Cl)C1 (configuration not stated) | -7.2%
35 | CCCCCCCCN=Cc1c(O)[nH]c(=O)[nH]c1=O | -1.5%
36 | CCCCCn1c(=O)c(C(=O)Nc2nc(CC(=O)OCC)cs2)c(O)c2ccccc21 | -28.8%
37 | C[C@H]1O[C@@H](O[C@H]2[C@@H](O)C[C@H](O[C@H]3[C@@H](O)C[C@H](O[C@H]4CC[C@@]5(C)[C@H](CC[C@@H]6[C@@H]5CC[C@]5(C)[C@@H](C7=CC(=O)OC7)CC[C@]65O)C4)O[C@@H]3C)O[C@@H]2C)C[C@H](O)[C@@H]1O | 105% (active)
38 | O=C(CSC1c2ccccc2-c2ccccc21)N/N=C/c1ccccc1O | 80.9% (active)
39 | c1cncc(C2CCCCN2)c1 (configuration not stated) | -6.3%
40 | CCN(CC)CCN=Cc1c(O)n(Cc2ccco2)c(=O)[nH]c1=O | -5.5%
41 | COc1ccccc1NC(=O)N1C[C@@H]2C[C@@H](C1)c1cccc(=O)n1C2 | -34.3%
42 | Cc1ccc2cc(C=C(C#N)C#N)c(Cl)nc2c1 | 72.2% (active)
43 | C=CCn1c(O)c(/C(C)=N/N2CCCCCC2)c(=O)[nH]c1=O | -6.9%
44 | COc1cccc(C(=O)C2CN(C)CC2c2ccc(Cl)cc2)c1 (configuration not stated) | -33.4%
45 | CCN(CC)CCCN=Cc1c(O)n(CCc2ccc(F)cc2)c(=O)[nH]c1=O | 19.7%
46 | COC(=O)c1ccc(NC(=O)CSc2nc3ccc(N4C(=O)C5C6C=CC(C6)C5C4=O)cc3s2)cc1 (configuration not stated) | 104% (active)
47 | CCCCn1c(O)c(C(C)=NCCCn2ccnc2)c(=O)[nH]c1=O | -5.8%

Reference: PubChem BioAssay AID1578 (Sanford-Burnham Center for Chemical Genomics, 2009)
